High-throughput results deposited in PubChem BioAssay by The Scripps Research Institute Molecular Screening Center.
Only a selection was taken, and hits are over-represented in it overall.
TbREL1 primary = TbREL1 inhibition, primary screen; TbREL1 RNA ligation, FRET fluorescence; 89,000 compounds, 0.49% hits; AID 1117264; P86926; inhibition, % at 9.66 µM;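 active = inhibition above the mean inhibition across all screened compounds plus 3 SD, cut at about 11% in these data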
Target sequence (P86926 whole entry, looked up): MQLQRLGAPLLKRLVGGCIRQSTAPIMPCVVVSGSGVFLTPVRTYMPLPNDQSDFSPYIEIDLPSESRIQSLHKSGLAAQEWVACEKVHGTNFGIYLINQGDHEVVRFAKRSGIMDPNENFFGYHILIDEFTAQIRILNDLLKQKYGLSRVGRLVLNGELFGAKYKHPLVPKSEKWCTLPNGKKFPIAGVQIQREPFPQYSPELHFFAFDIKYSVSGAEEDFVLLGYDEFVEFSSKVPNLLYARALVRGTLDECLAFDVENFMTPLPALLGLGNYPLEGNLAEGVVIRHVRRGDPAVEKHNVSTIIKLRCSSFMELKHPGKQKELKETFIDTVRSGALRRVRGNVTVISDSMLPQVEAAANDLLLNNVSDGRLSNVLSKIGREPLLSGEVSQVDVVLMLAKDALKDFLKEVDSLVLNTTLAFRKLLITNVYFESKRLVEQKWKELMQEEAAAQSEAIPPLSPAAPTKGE
TbREL1 conf = TbREL1 inhibition, confirmation. AID 1117282. TbREL1 RNA ligation, FRET fluorescence. inhibition, % at 9.66 µM. shares compounds with TbREL1 primary. 390 compounds, 37% hits;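 active = mean inhibition across replicates above a set limit taken from the earlier primary screen, cut at about 11% in these data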
Large screens that a line does not name were inactive (follow-up assays come after a bar, where shown).

Cc1ccc(Cn2cccc(-c3nc4ccccc4s3)c2=O)cc1	none
CC(C)(C)c1ccc(C(=O)Nc2cc(Cl)c(Cl)cc2C(=O)O)cc1	none
CN(C)CCN(C(=O)c1ccc2c(c1)CCCC2)c1nc2c(F)cccc2s1	none
COc1ccc(-c2cc(C(=O)Nc3ccccc3N3CCOCC3)c3ccccc3n2)cc1OC	none
CCC(C(=O)O)N1C(=O)/C(=C/c2cccn2C)SC1=S (stereo not drawn)	none
COc1ccc(C)cc1S(=O)(=O)NC(C)C(=O)Nc1ccc2c(c1)OCO2 (stereo not drawn)	none
Cc1ccc(-c2cc(C)nc3nc(N)nn23)cc1	none
CCCNC(=O)C(=O)NCCC1=CCCCC1	none
Cc1ccc(S(=O)(=O)N2CCN(C(=O)c3cc(S(=O)(=O)N4CCOCC4)ccc3Cl)CC2)c(C)c1	none
COc1ccc(/C=C/C(=O)OCC(=O)c2ccc3c(c2)NC(=O)CO3)c(OC)c1	none
COC(=O)C1=C(C(=O)OC)[C@@H]2N(Cc3ccccc3)c3ccccc3[C@@]23C[C@@H](C(=O)OC)N(C(=O)c2cc(C)oc2C)C3=N1	none
O=S(=O)(Nc1cccc(-c2cn3c(n2)SCC3)c1)c1ccccc1F	none
O=c1c(-c2ccco2)[n+]([O-])c2ccccc2n1OCc1ccccc1	none
CCCCCn1c(=N)n(CC(O)COc2ccccc2OC)c2ccccc21 (stereo not drawn)	TbREL1 primary 11 | TbREL1 conf inactive
O=C(CCCc1ccccc1)Nc1cccc2c1CCCC2	none
CCOC(=O)c1c(C)[nH]c(C)c1C(=O)CN1C(=O)NC2(CCC(C)CC2)C1=O (stereo not drawn)	none
CC(C)C[C@H]1COCCS(=O)(=O)N1Cc1ccccc1F	none
COC(=O)c1ccc(/C=C/c2ccc3cccc(OC(C)=O)c3n2)cc1	none
O=C(CCC(=O)N1CCN(c2ccccn2)CC1)c1ccc(Cl)s1	none
CN1CCC(N[C@@H](Cc2c[nH]c3ccccc23)C(=O)NCC(c2ccccc2)c2ccccc2)(C(=O)NC2CCCCC2)CC1	none
COc1cccc(-c2cc(C(=O)NCc3cccs3)no2)c1	none
O=C1C=C(c2ccc(O)cc2)C[C@@H](c2ccc(Cl)cc2)C1	none
Cc1cccc(C(=O)N=C2SC3CS(=O)(=O)CC3N2c2ccccc2)c1 (stereo not drawn)	none
Cc1ccc(NC(=O)N2CCCC2C(=O)NCC2CCCCC2)cc1 (stereo not drawn)	none
COc1ccc(CN2C(=O)c3cccnc3C2Nc2cc(Cl)ccc2OC)cc1 (stereo not drawn)	TbREL1 primary 32 | TbREL1 conf 41
CN(c1ccccc1)S(=O)(=O)c1ccc(C(=O)NNC(=O)c2ccccc2F)cc1	none
Cc1ccc(CNCCC2=CCCCC2)cc1	TbREL1 primary 11
COC(=O)NCC1(C)CC(NC(=O)OC)CC(C)(C)C1 (stereo not drawn)	none
COc1ccc(-n2nnc3c(=O)n(CC(=O)N4CCCC4)cnc32)cc1	none
O=C(Nc1ccc(F)cc1)OCc1cn(Cc2ccc(Cl)cc2)nn1	none
O=C(NC1CCCC1)C1CCN(S(=O)(=O)c2cccc3cccnc23)CC1	none
CCCCC1(C(=O)OCC)CC(CN2CCOCC2)OC1=O (stereo not drawn)	none
Fc1ccc(-c2csc(N3CCOCC3)n2)cc1	none
COc1ccccc1C=C1SC(=S)NC1=O	none
CC(C)c1ccc(NC(=O)NCc2ccc3c(c2)OCO3)cc1	none
O=C1NC(=NCc2ccccc2)S/C1=C\c1ccccc1	none
COC(=O)[C@H](Cc1ccc(O)cc1)NC(=O)Cn1ccc(NC(=O)OCc2ccccc2)nc1=O	none
COCCN(C(=O)COC(=O)c1cc2c(s1)CCC2)c1c(N)n(Cc2ccccc2)c(=O)[nH]c1=O	TbREL1 primary 27
C[C@H](NC(N)=O)C(=O)OCC(=O)Nc1ccc(OC(F)F)cc1	TbREL1 primary 12 | TbREL1 conf inactive
CC(C)C[C@H](NC1(C(=O)NC2CCCCC2)CCCCC1)C(=O)NCC(c1ccccc1)c1ccccc1	none
CCCC(=O)Nc1ccc(C(=O)NCCc2ccc(F)cc2)cc1	none
Cc1ccc2nsnc2c1NC(=O)Cc1ccc(Cl)cc1	none
Cc1cc(OCC(=O)Nc2ncn[nH]2)ccc1Cl	none
O=C(NCc1cccs1)c1nc2ncccn2n1	none
NC(=O)/C(=N\O)c1ccccc1	none
CCOC(=O)[C@]12CCC=C1N(Cc1ccc3c(c1)OCO3)C(=O)[C@H](CC(=O)NCCC(C)C)C2	none
CC(=O)NC(c1cccs1)c1cc(F)c2cccnc2c1O (stereo not drawn)	none
C[C@@H]1COc2cccc(N(C)CCO)c2S(=O)(=O)N1	none
Cc1ccc2nsnc2c1NC(=O)CCl	TbREL1 primary 11 | TbREL1 conf inactive
O=C(CN1CCN(Cc2ccccc2)CC1)Nc1ccc(-n2cnnn2)cc1	none
O=C(O)CC(C(=O)O)N1C(=O)/C(=C/c2ccc(-c3nc4ccccc4s3)o2)SC1=S (stereo not drawn)	TbREL1 primary 84
Cc1cc(OCCOCCNCc2ccccc2)ccc1C(C)C	TbREL1 primary 19 | TbREL1 conf inactive
Cc1onc(-c2ccccc2)c1C(=O)N(C)CCc1ccccn1	none
O=C(C1=C[C@H](c2coc3ccccc3c2=O)C[C@H](OCCCCO)O1)N1CCOCC1	none
Cc1nn(C(=O)Cn2cc([N+](=O)[O-])cn2)c(C)c1Cl	TbREL1 primary 11 | TbREL1 conf inactive
O=C(O)CCN1C(=O)/C(=C/c2ccc(F)cc2F)SC1=S	none
COc1cccc(/C=N/NC(=O)CCNc2n[nH]c(=O)[nH]c2=O)c1OC	none
O=C(NCCCN1CCCC1=O)c1ccc2c(=O)n(-c3ccc(F)cc3)c(=S)[nH]c2c1	none
COC(=O)N/N=C(\C)c1ccc(OC(F)F)cc1	none
Cc1ccc(C(=O)Nc2ncccc2C)o1	none
COc1cccc(C(=O)NCCS(=O)(=O)NCc2ccc(Cl)cc2)c1	none
Cc1cccc(Cn2cc(COC(=O)Nc3ccc(F)cc3)nn2)c1	TbREL1 primary 15 | TbREL1 conf inactive
Cc1cccc2sc(N(CCCN(C)C)C(=O)c3ccc(C(=O)c4ccccc4)cc3)nc12	none
COC(=O)C1=C(C)N(Cc2ccccc2)C(=NCC(C)C)N[C@H]1c1cccc(F)c1	none
COc1cc(CN(CCN(C)C)Cc2ccccc2)ccc1OCc1ccccc1	TbREL1 primary 16 | TbREL1 conf 12
CCC(Cc1ccccc1)NC(=O)C1CC1 (stereo not drawn)	none
COCc1cc(CN2CCCC(C(=O)Nc3ccc(-c4ccco4)cc3)C2)ccc1OC (stereo not drawn)	none
O=C(c1ccccc1)c1nnc(-c2ccccc2F)o1	none
O=c1[nH]c(C2CCN(S(=O)(=O)c3ccccc3C(F)(F)F)CC2)nc2c1nnn2Cc1ccccc1	none
